Assay results reported in publication PMC7826789 (International Journal of Molecular Sciences, 2021).

Assays:
Settings in all cases: Compound Concentration (nM):1000
[1] = tested on: NEK3
[2] = tested on: NEK4
[3] = tested on: NEK5
[4] = tested on: NEK6
[5] = tested on: NEK7
[6] = tested on: NEK9
[7] = tested on: T1, NIK
T1 construct: gene MAP3K14

[8] = tested on: T2, NIM1
T2 construct: gene MGC42105

[9] = tested on: NLK
[10] = tested on: T3, OSR1
T3 construct: gene OXSR1

[11] = tested on: PAK1
[12] = tested on: PAK2
[13] = tested on: PAK3
[14] = tested on: PAK4
[15] = tested on: PAK6
[16] = tested on: PAK7
[17] = tested on: T4, PCTK1
T4 construct: gene CDK16

[18] = tested on: T5, PCTK2
T5 construct: gene CDK17

[19] = tested on: T6, PCTK3
T6 construct: gene CDK18

[20] = tested on: PDGFRA
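Further: KINOMEscan scanMAX binding as percent activity remaining versus control; lower means stronger binding.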

Compound	Percent Control [1] [%]	Percent Control [2] [%]	Percent Control [3] [%]	Percent Control [4] [%]	Percent Control [5] [%]	Percent Control [6] [%]	Percent Control [7] [%]	Percent Control [8] [%]	Percent Control [9] [%]	Percent Control [10] [%]	Percent Control [11] [%]	Percent Control [12] [%]	Percent Control [13] [%]	Percent Control [14] [%]	Percent Control [15] [%]	Percent Control [16] [%]	Percent Control [17] [%]	Percent Control [18] [%]	Percent Control [19] [%]	Percent Control [20] [%]
COc1ccc2c(-c3ccnc(Nc4cccc(OC(F)(F)F)c4)n3)cnn2n1 [GW810372X]	22	80	7.6	39	3.6	47	96	77	81	100	100	100	100	100	96	100	100	100	99	87
COc1cccc(-c2c[nH]c3c(N/N=C/c4ccncc4)ncnc23)c1 [GW814408X]	69	100	82	100	100	100	68	92	97	100	100	94	1.9	100	100	100	28	75	100	8.2
COc1cc(C=NNc2ncnc3c2cnn3-c2ccccc2)ccc1O [GW513184X]	100	100	76	82	100	100	92	100	100	100	100	100	50	100	100	100	29	38	84	63
COc1cc(N2CCN(C(C)C)CC2)ccc1Nc1nc(Nc2ccc(F)cc2C(=O)NC[C@@H](O)CO)c2cc[nH]c2n1 [GSK1392956A]	100	100	83	100	100	100	100	96	100	89	100	100	100	100	89	67	82	100	100	91
Cl.c1ccc(Cc2nc3ccc(Nc4ncnc5ccccc45)cc3[nH]2)cc1 [GR269666A]	100	100	100	100	100	100	100	94	100	100	100	100	100	100	100	100	100	100	100	49
Cl.O=C(Nc1ccc(Oc2ccc3[nH]c(NC(=O)c4ccco4)nc3c2)cc1)Nc1cc(C(F)(F)F)ccc1F [GW683134A]	97	81	96	100	100	10	100	97	87	100	100	100	5.6	100	92	100	100	100	100	11
Cl.O=S1CCN(Cc2ccc(-c3ccc4ncnc(Nc5ccc(OCc6ccccc6)c(F)c5)c4c3)o2)CC1 [GW576924A]	100	100	100	100	100	100	100	100	100	100	100	100	78	100	100	100	100	100	100	84
COc1ccccc1-c1cc(/C=C2\C(=O)Nc3ncc(Br)cc32)cc(Br)c1O [GW442130X]	100	100	100	100	100	100	100	100	100	77	100	100	67	100	100	98	79	100	100	71
CCc1ccc(Oc2nccc(-c3c(-c4ccc(F)cc4)ncn3C3CCNCC3)n2)cc1 [SB-242719]	100	96	100	100	100	100	100	83	25	100	100	100	71	100	82	98	87	100	94	100
NS(=O)(=O)c1ccc(Nc2ncc(-c3ccccc3)o2)cc1 [GW572399X]	84	100	100	100	78	100	91	96	100	100	100	100	86	100	87	100	3.8	100	100	8.8
